The list is not random: actives were taken first. Their share in the collection is about 3%.
MITF TRPM1 inh = reduces MITF-dependent TRPM1 promoter luciferase signal. AID 488899. inhibition, % at 12.5 µM. 330,000 tested, 0.83% active. SK-MEL-5 TRPM1 promoter luciferase, 24 h;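 active = mean inhibition across replicates of 60% or more, whatever share of single replicates reaches that level; inconclusive = some that reach 60%, reason not given; inactive = mean inhibition across replicates below 60%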
TROY NFkB inh = blocks TROY-dependent signaling in reporter cells; 360,000 tested, 0.98% active; inhibition, % at 10 µM; AID 1347056; Q293 LMP1-TROYcd NF-kB luciferase reporter, 4 h;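 active = compounds whose plate-normalised and pattern-corrected inhibition of the luciferase reporter signal at the single screening dose is 50% or more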
MITF act = increases MITF-driven TRPM1 promoter luciferase signal; SK-MEL-5 TRPM1-promoter luciferase, 24 h; % of positive control, neutral wells = 0; activation, % at 12.5 µM; 300,000 tested, 0.75% active;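 active = mean activation of at least 80% with every replicate also reaching 80%; inconclusive = mean reaches 80% but some replicate falls short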
TWEAK Fn14 block = TWEAK-Fn14 signaling inhibition. TWEAK-stimulated Fn14 reporter cells, luciferase luminescence, 8 h. inhibition, % at 10 µM. 360,000 tested, 2% active; in the data active = inhibition above about 50%
LGR2 antag = inhibitors of bursicon-induced Drosophila LGR2 receptor cAMP signaling. HEK293 LGR2, CRE-luciferase, bursicon-stimulated, 4 h. inhibition, % at 9.99 µM. 380,000 tested, 0.35% active;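 active = drop in luminescence signal, shown as inhibition above about 50% in the replicate tests, limit read from the data, passing the limit was not always enough; inconclusive = probably only some replicates passing the limit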;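 note: agonist challenge used bursicon conditioned medium at about half maximal strength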
EBV LMP1 NFkB = Epstein-Barr LMP1 NF-kappaB reporter inhibition. LMP1-induced NF-kappaB luciferase reporter cells, luminescence. inhibition, % at 12.5 µM. 350,000 tested, 0.69% active. AID 504558; in the data active = inhibition above about 41%; inconclusive = no clear call, values can overlap the other calls
Each line names hits and unclear results; the compound was inactive in the other large screens.

CCOCCOc1cc(NCc2ccccc2)c2ncn(C(C)C)c2c1	none
COc1ccc(NC(=O)Nc2cccc3c2O[C@H](CN(C)S(=O)(=O)c2cn(C)cn2)[C@H](C)CN([C@H](C)CO)C3=O)cc1	none (no result: MITF TRPM1 inh, TROY NFkB inh, MITF act, TWEAK Fn14 block, EBV LMP1 NFkB)
Cn1ccc(C(=O)Nc2ccc3c(c2)OCCO3)n1	none
O=C1c2ccccc2C(Nc2ccc3c(c2)OCCO3)N1Cc1ccc2c(c1)OCO2 (centres undefined)	TROY NFkB inh 63.3, TWEAK Fn14 block 73.9 (no result: MITF TRPM1 inh, MITF act)
COc1ccc(/C=C/C(=O)c2ccc(O)cc2)cc1COc1ccc(F)cc1	TWEAK Fn14 block 55
CC(/C=N/NC(=O)c1ccccc1F)=C\c1ccccc1	MITF act 99.3
O=C(Nc1cccc(-c2cnc3ccccc3n2)c1)c1cccc(NC(=O)c2ccco2)c1	TWEAK Fn14 block 55 (no result: MITF act, LGR2 antag)
CCOc1cc(/C=N/NC(=O)c2ccccc2OCc2ccc(F)cc2)ccc1O	none
CCC(CO)Oc1cc(NCc2ccccc2)c2ncn(C(C)C)c2c1 (centres undefined)	none
O=C(Nc1cccc(-c2cnc3ccccc3n2)c1)c1ccccc1	none
COc1ccc(OC)c2nc3c(C(=O)NCCN(C)C)cccc3nc12	MITF TRPM1 inh 72.9
O=C(/C=C/c1ccccc1)c1ccc2c(c1)OCCCCO2	MITF act 91 (no result: LGR2 antag)
CCN(CC)c1ncnc2c1cnn2Cc1ccc(C)cc1	none
CCCC#Cc1ccc2c(c1)O[C@@H](CN(C)C(=O)c1ccccc1)[C@H](C)CN([C@@H](C)CO)S2(=O)=O	none (no result: MITF TRPM1 inh, TROY NFkB inh, MITF act, TWEAK Fn14 block, EBV LMP1 NFkB)
COc1ccc(OC2C(=O)N(Cc3ccc4c(c3)OCO4)C2c2cccs2)cc1 (centres undefined)	TWEAK Fn14 block 61.0
COC(=O)C1CCN(c2cc(=O)n(C3CCCCC3)c(=O)[nH]2)CC1	TWEAK Fn14 block 95 (no result: TROY NFkB inh, LGR2 antag)
CCCC(=O)NC(c1ccccc1)c1ccc2cccnc2c1O (centres undefined)	MITF TRPM1 inh 65 (no result: LGR2 antag)
COc1ccc(NS(=O)(=O)c2ccc3oc(SCc4ccc(F)cc4)nc3c2)cc1	TROY NFkB inh 51
O=C(c1ccccc1)N1CC[C@@H]2[C@H]1c1cc(C#Cc3cccnc3)ccc1N[C@@H]2CO	none (no result: MITF TRPM1 inh, TROY NFkB inh, MITF act, TWEAK Fn14 block, EBV LMP1 NFkB)
COc1ccc(CCNC(=O)C(=O)NCC2CCCN2S(=O)(=O)c2ccccc2)cc1 (centres undefined)	TROY NFkB inh 51
Cc1cc(C)c2nc(NC(=O)c3ccco3)sc2c1	TWEAK Fn14 block 59.4
O=C(NCCc1ccccc1)[C@H]1N[C@H]2c3ccc(-c4ccc(F)cc4)c(=O)n3C[C@H]2[C@@H]1CO	none (no result: MITF TRPM1 inh, TROY NFkB inh, MITF act, TWEAK Fn14 block, EBV LMP1 NFkB)
CCCNC(=O)C[C@H]1CC[C@@H]2[C@H](COc3ccc(NS(=O)(=O)CC)cc3C(=O)N2C)O1	none (no result: MITF TRPM1 inh, TROY NFkB inh, MITF act, TWEAK Fn14 block, EBV LMP1 NFkB)
O=C(C[C@H]1CC[C@@H](NC(=O)C2CCC2)[C@H](CO)O1)NCc1ccccc1Cl	none (no result: MITF TRPM1 inh, TROY NFkB inh, MITF act, TWEAK Fn14 block, EBV LMP1 NFkB)
C[C@H]1CCC/C=C/[C@@H]2C[C@H](O)C[C@H]2[C@H](O)[C@H](S(=O)c2ccc(O)cc2)CC(=O)O1 (some centres undefined)	MITF TRPM1 inh 83 (no result: MITF act, LGR2 antag)
O=C(c1ccc(F)cc1)C(CN1CCOCC1)c1ccccc1 (centres undefined)	MITF TRPM1 inh 90, TWEAK Fn14 block 74, LGR2 antag 58
COc1ccc(NC(=O)c2coc3ccccc23)cc1OC	MITF act 111.5
COC(=O)C1C2CC3c4[nH]c5cc(OC)ccc5c4CCN3CC2CC(OC(=O)CC(C)=O)C1OC (centres undefined)	none
COc1ccc(S(=O)(=O)Nc2ccc3c(c2)C(=O)N([C@H](C)CO)C[C@H](C)[C@H](CN(C)Cc2ccc4c(c2)OCO4)O3)cc1	none (no result: MITF TRPM1 inh, TROY NFkB inh, MITF act, TWEAK Fn14 block, EBV LMP1 NFkB)
COc1ccccc1CNC(=O)C[C@H]1C=C[C@H](NC(C)=O)[C@@H](CO)O1	none (no result: MITF TRPM1 inh, TROY NFkB inh, MITF act, TWEAK Fn14 block, EBV LMP1 NFkB)
Cc1ccc(C)c2nc3sc(C(=O)N4CCOCC4)c(N)c3cc12	none
O=C(Nc1nc2c(Br)cc(Br)cc2c(=O)s1)c1ccco1	TWEAK Fn14 block 61.7 (no result: MITF act)
Cc1ccc(S(=O)(=O)N2C[C@@H]3CCCC[C@@H]3[C@@H](C)[C@H]2c2cn(Cc3ccccc3)c3ccccc23)cc1	TWEAK Fn14 block 61
COc1ncnc2c1N[C@@](C)(O)c1c(F)c(F)c(F)c(F)c1S2	none (no result: LGR2 antag)
COc1ccccc1NC(=S)N1CCCc2ccccc21	TROY NFkB inh 54, TWEAK Fn14 block 66
CN1CCC(N(C)C(=O)/C=C/c2cn(-c3ccccc3)nc2-c2cccs2)CC1	MITF TRPM1 inh inconclusive, LGR2 antag 78.0
c1ccc(-c2cc3c(-n4cccc4)ncnc3o2)cc1	none (no result: LGR2 antag)
C[C@H]1CN([C@@H](C)CO)C(=O)c2cc(NC(=O)Cn3cnnn3)ccc2O[C@H]1CN(C)Cc1ccc(-c2ccccc2)cc1	none (no result: MITF TRPM1 inh, TROY NFkB inh, MITF act, TWEAK Fn14 block, EBV LMP1 NFkB)
Cc1ccc(S(=O)(=O)N2CC3CCCC2C3)cc1 (centres undefined)	none (no result: MITF act)

Screens deposited in PubChem BioAssay by several laboratories.
